From PubChem BioAssay (NCATS)
Records with an inconclusive call do not appear. Calls of active or inactive are those of the source. Unless noted, the call rests on the fitted dose curve; in most records, active means well fitted curve in the direction sought with a large enough effect; inconclusive means small, poorly fitted or top-dose-only effect, or another doubt; inactive means no such curve, though single readings can be large; an effect the other way counts as inactive or inconclusive.

Key:
[1] = NS1 protein of Zika virus - qHTS assay to identify small molecule inhibitors in human HEK 293 cells (AID 1347053); further: series mostly up to about 46 µM; nearly all actives have a fitted effect of over 55% in size
Method in brief: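 Inhibition of NS1 expression was scored in HEK 293 cells given compound 1 h ahead of MR766 virus (MOI = 0.5). Following 24 h at 37 C, two anti-NS1 antibodies generated a TR-FRET signal, scaled between uninfected and infected controls.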

[2] = target: T1, Tyrosine-protein phosphatase non-receptor type substrate 1 (Homo sapiens) + Leukocyte surface antigen CD47 (Homo sapiens) (UniProt P78324+Q08722); assay: CD47-SIRPalpha protein protein interaction - LANCE assay qHTS validation (AID 1347057; active means well fitted curve in the direction sought with a large enough effect in the signal ratio, with a control signal flat, not every such curve was filed as active; the % refers to the signal ratio; further: series mostly up to about 38 µM)
T1 sequence (P78324 whole entry, looked up): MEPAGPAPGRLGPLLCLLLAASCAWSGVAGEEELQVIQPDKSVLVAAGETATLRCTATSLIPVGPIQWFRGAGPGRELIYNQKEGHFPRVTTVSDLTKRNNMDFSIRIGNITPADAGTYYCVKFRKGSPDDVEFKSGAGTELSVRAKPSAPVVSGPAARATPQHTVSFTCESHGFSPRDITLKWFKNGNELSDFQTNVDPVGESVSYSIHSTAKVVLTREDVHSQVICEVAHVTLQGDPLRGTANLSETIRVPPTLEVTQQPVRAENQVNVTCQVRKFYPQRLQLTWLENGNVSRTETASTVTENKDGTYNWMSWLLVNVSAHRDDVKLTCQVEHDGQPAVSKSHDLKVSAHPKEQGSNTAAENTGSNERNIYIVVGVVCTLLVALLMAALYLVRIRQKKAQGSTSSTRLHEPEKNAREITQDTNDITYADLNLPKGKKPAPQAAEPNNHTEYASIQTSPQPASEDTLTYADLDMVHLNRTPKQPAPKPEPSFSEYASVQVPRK
T1 sequence (Q08722 whole entry, looked up): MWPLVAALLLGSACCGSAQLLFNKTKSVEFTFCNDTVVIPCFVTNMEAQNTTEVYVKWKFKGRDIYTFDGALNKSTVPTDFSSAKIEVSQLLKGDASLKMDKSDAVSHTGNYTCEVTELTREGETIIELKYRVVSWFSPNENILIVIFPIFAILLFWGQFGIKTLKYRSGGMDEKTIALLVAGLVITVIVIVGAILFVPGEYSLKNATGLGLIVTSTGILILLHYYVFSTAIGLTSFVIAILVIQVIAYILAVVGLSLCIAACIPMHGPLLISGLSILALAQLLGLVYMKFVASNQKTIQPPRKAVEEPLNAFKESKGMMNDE
Method in brief: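 First, His-tagged CD47 and Eu-labelled anti-His antibody met the compound for 30 min; next, site-specifically biotinylated SIRPalpha was added for 30 min; finally streptavidin-APC was added before reading the TR-FRET ratio.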

[3] = target: T1, Tyrosine-protein phosphatase non-receptor type substrate 1 (Homo sapiens) + Leukocyte surface antigen CD47 (Homo sapiens); assay: CD47-SIRPalpha protein protein interaction - HTRF assay qHTS validation (AID 1347058; active means well fitted curve in the direction sought with a large enough effect in the signal ratio, not every such curve was filed as active; the % refers to the signal ratio;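 further: recombinant soluble extracellular CD47 with His tag and biotinylated SIRPalpha domains; series mostly up to about 38 µM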)
Method in brief: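 TR-FRET read (Ch1/Ch2 ratio) of soluble extracellular CD47 and Avi-biotinylated SIRPalpha domains in PBS pH 7.4 with 0.05% IGEPAL; 7-point compound titration. Sequential 30 min room-temperature steps; non-biotinylated SIRPalpha as control inhibitor.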

[4] = target: T1, Tyrosine-protein phosphatase non-receptor type substrate 1 (Homo sapiens) + Leukocyte surface antigen CD47 (Homo sapiens); assay: CD47-SIRPalpha protein protein interaction - Alpha assay qHTS validation (AID 1347059);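 further: bead proximity luminescence from CD47 binding SIRPalpha after compound preincubation with SIRPalpha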
Method in brief: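 Binding is measured by AlphaScreen proximity: Ni-NTA acceptor beads capture His-CD47, streptavidin donor beads capture biotin-SIRPalpha. Each of three additions (SIRPalpha with compound, CD47, beads) incubates 30 min at room temperature protected from light.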

[5] = target: Parathyroid hormone/parathyroid hormone-related peptide receptor (Homo sapiens) (UniProt Q03431); assay: qHTS for PTHR1 Agonists: Optimization Screen against the NCGC LOPAC library (AID 1347079);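 further: GloSensor cAMP luminescence in HEK-293 GP2 cells expressing human PTHR1 with IBMX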
Parathyroid hormone/parathyroid hormone-related peptide receptor (Homo sapiens), sequence (Q03431 whole entry, looked up): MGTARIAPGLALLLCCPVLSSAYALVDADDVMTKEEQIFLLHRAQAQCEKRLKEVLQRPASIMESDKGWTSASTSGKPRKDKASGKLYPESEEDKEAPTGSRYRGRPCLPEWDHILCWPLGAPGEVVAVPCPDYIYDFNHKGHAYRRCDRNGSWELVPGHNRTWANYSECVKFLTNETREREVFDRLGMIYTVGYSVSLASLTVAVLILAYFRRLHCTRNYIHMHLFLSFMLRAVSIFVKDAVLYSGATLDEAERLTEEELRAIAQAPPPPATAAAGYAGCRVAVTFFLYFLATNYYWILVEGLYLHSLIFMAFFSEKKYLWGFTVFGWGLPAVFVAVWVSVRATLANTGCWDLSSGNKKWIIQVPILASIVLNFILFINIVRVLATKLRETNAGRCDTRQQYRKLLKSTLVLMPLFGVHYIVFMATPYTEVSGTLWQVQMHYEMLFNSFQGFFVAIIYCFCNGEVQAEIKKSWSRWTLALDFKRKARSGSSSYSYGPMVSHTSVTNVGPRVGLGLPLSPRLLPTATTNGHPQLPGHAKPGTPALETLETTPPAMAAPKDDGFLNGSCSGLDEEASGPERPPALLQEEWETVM
Method in brief: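 Agonist readout: GloSensor cAMP luminescence, read after 15 min at room temperature. HEK-293-derived GP2 line carries PTHR1; compounds tested as a titration for 1 hr at 37C in presence of IBMX. M-PTH (1-15) served as control.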

[6] = qHTS of pediatric cancer cell lines to identify multiple opportunities for drug repurposing: Primary screen for TC32 cells (AID 1347089); further: nearly all actives have a fitted effect of over 60% in size
Method in brief: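 Measured quantity: luminescence from CellTiter-Glo, reflecting metabolically active TC32 cells following 48 h of compound. Curves came straight from multi-point titrations, with 8 or 11 points in primary and 11 in confirmatory screening.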

[7] = qHTS of pediatric cancer cell lines to identify multiple opportunities for drug repurposing: Primary screen for DAOY cells (AID 1347090); further: series mostly up to about 46 µM; nearly all actives have a fitted effect of over 55% in size
Method in brief: (§1)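 Cell viability, CellTiter-Glo luminescence; 500-1,000 cells/well, 8- or 11-point titration, 48 h compound exposure at 37 degrees C, 5% CO2. Controls: DMSO neutral, bortezomib 2.3 µM final as positive.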

[8] = qHTS of pediatric cancer cell lines to identify multiple opportunities for drug repurposing: Primary screen for SJ-GBM2 cells (AID 1347091)
Method in brief: as §1

[9] = qHTS of pediatric cancer cell lines to identify multiple opportunities for drug repurposing: Primary screen for A673 cells (AID 1347092); further: nearly all actives have a fitted effect of over 45% in size
Method in brief: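 Cells are plated, rested 5 h, dosed by pintool, incubated 48 h, then lysed with CellTiter-Glo and read by luminescence. DMSO is the neutral control; bortezomib at 2.3 uM final is the positive control.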

[10] = qHTS of pediatric cancer cell lines to identify multiple opportunities for drug repurposing: Primary screen for SK-N-MC cells (AID 1347093); further: series mostly up to about 46 µM
Method in brief: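 Metabolically active cells were quantified by ATP-dependent luminescence (CellTiter-Glo, 15 min at room temperature) following 48 h treatment. Cells had been plated at 500-1,000 per well and settled for 5 h beforehand.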

[11] = qHTS of pediatric cancer cell lines to identify multiple opportunities for drug repurposing: Primary screen for BT-37 cells (AID 1347094); further: series mostly up to about 57 µM
Method in brief: (§2)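 500-1,000 cells/well; 5 h pre-incubation 37 °C/5% CO2; compound pinned; 48 h; CellTiter-Glo, 15 min RT; luminescence. MIPE 11-pt from 0.78 nM, NPC 8-pt from 0.59 nM final. Bortezomib 2.3 µM final as positive control.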

[12] = qHTS of pediatric cancer cell lines to identify multiple opportunities for drug repurposing: Primary screen for NB-EBc1 cells (AID 1347095)
Method in brief: as §2

[13] = qHTS of pediatric cancer cell lines to identify multiple opportunities for drug repurposing: Primary screen for U-2 OS cells (AID 1347096); further: nearly all actives have a fitted effect of over 50% in size
Method in brief: (§3)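 Cells (500-1,000/well) rested 5 h, then received compounds for 48 h; metabolically active cells were measured by CellTiter-Glo luminescence. Final concentrations spanned up to 46 µM (MIPE, 11-point) or 0.59 nM-46 µM (NPC, 8-point) in primary screens, 11-point in follow-ups.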

[14] = qHTS of pediatric cancer cell lines to identify multiple opportunities for drug repurposing: Primary screen for Saos-2 cells (AID 1347097); further: nearly all actives have a fitted effect of over 40% in size
Method in brief: as §2

[15] = qHTS of pediatric cancer cell lines to identify multiple opportunities for drug repurposing: Primary screen for SK-N-SH cells (AID 1347098); further: nearly all actives have a fitted effect of over 65% in size
Method in brief: as §3

[16] = qHTS of pediatric cancer cell lines to identify multiple opportunities for drug repurposing: Primary screen for NB1643 cells (AID 1347099); further: nearly all actives have a fitted effect of over 50% in size
Method in brief: as §2

[17] = qHTS of pediatric cancer cell lines to identify multiple opportunities for drug repurposing: Primary screen for LAN-5 cells (AID 1347100)
Method in brief: as §3

[18] = qHTS of pediatric cancer cell lines to identify multiple opportunities for drug repurposing: Primary screen for BT-12 cells (AID 1347101); further: nearly all actives have a fitted effect of over 25% in size
Method in brief: as §3

[19] = qHTS of pediatric cancer cell lines to identify multiple opportunities for drug repurposing: Primary screen for Rh18 cells (AID 1347102); further: nearly all actives have a fitted effect of over 65% in size
Method in brief: as §3

Measured: Potency

CCOC(=O)C1=C(C)NC(C)=C(C(=O)OCC)C1c1c(F)c(F)c(F)c(F)c1F
inactive: [1] | [2] | [3] | [4] | [5]

N[C@H](CCCP(=O)(O)O)C(=O)O
inactive: [1] | [2] | [4]

O=c1cc(-c2ccccc2)oc2c(O)c(O)ccc12
inactive: [1] | [4]

O=c1[nH]c2cc([N+](=O)[O-])c([N+](=O)[O-])cc2[nH]c1=O
inactive: [1] | [2] | [4]

COc1ccc2c(c1)CCC1C2CC[C@@]2(C)C1CC[C@@H]2NCCCCCCN1C(=O)CCC1=O (some centres not stated)
inactive: [1] | [2] | [3] | [4] | [5]

O=C(Nc1ccncc1)c1cc([N+](=O)[O-])ccc1Cl
inactive: [1] | [2] | [4]

O=Nc1ccc2oc(=O)ccc2c1
inactive: [1] | [2] | [4] | [5]

Nc1nc(SCc2ccc([N+](=O)[O-])cc2)c2ncn([C@@H]3O[C@H](CO)[C@@H](O)[C@H]3O)c2n1
inactive: [1] | [2] | [4] | [5]

COc1cc(SC)ccc1C(=O)N1CCC(Cc2ccccc2)CC1
inactive: [1] | [2] | [3] | [4] | [5]

C[N+]1(C)[C@@H]2CC(OC(=O)[C@H](CO)c3ccccc3)C[C@H]1[C@@H]1O[C@@H]12 (some centres not stated)
not listed: [2] | [3] | [4] | [5]
inactive: all other assays above

CCN(CC)c1ncnc2c1ncn2[C@@H]1O[C@H](COP(=O)(O)OP(=O)(O)C(Br)(Br)P(=O)(O)O)[C@@H](O)[C@H]1O
inactive: [1] | [2] | [3] | [4] | [5]

CO/N=C(\C(=O)N[C@@H]1C(=O)N2C(C(=O)O)=C(COC(C)=O)CS[C@H]12)c1csc(N)n1
inactive: [1] | [2] | [3] | [4] | [5]

CN=c1nc(-c2ccccc2)n(-c2ccccc2)s1
inactive: [1] | [2] | [3] | [4] | [5]

CCCCCCCCCCCCCCCC(=O)OC(C)C
not listed: [2] | [3] | [4] | [5]
inactive: all other assays above

Clc1ccc(N2CCN(Cc3c[nH]c4ncccc34)CC2)cc1
inactive: [1] | [2] | [3] | [4] | [5]

COc1ccc(NC(=O)/C=C/c2ccc(Cl)cc2)cc1
inactive: [1] | [2] | [4] | [5]

O=C(O)c1cc(=O)c2c(Cl)cc(Cl)cc2[nH]1
inactive: [1] | [2] | [3] | [4] | [5]

CN(C)CCn1nnnc1SCC1=C(C(=O)O)N2C(=O)[C@@H](NC(=O)Cc3csc(N)n3)[C@H]2SC1
not listed: [2] | [3] | [4] | [5]
inactive: all other assays above

O=C(Nc1ccccc1)c1cc([N+](=O)[O-])ccc1Cl
inactive: [1] | [2] | [4] | [5]

COc1cc(OC)c(/C=C2/C(=O)Nc3ccccc32)c(OC)c1
inactive: [1] | [5]

O=C1NC(O)=NC1(c1ccccc1)c1ccccc1
inactive: [1] | [2] | [4]

O=C1NC(=O)/C(=C/c2ccc3nccnc3c2)S1
inactive: [1] | [2] | [4] | [5]

Fc1cccc(/C=N/N=C/c2cccc(F)c2)c1
inactive: [1] | [2] | [3] | [4] | [5]

O=C(c1ccc(Cl)cc1)N1CCN(c2ccc([N+](=O)[O-])c3ncccc23)CC1
inactive: [1] | [2] | [4] | [5]

CN(C)CCC(c1ccc(Cl)cc1)c1ccccn1 (configuration not stated)
inactive: [1] | [5]

O=C(NOCC1CC1)c1cc(Br)c(F)c(F)c1Nc1ccc(I)cc1Cl
inactive: [1] | [2] | [4]

COc1ccc(/C=C/c2nc(NCCCN(C)C)c3ccccc3n2)cc1
inactive: [1] | [4]

C#C[C@]1(O)CC[C@H]2[C@@H]3CCC4=Cc5oncc5CC4(C)[C@H]3CCC21C (some centres not stated)
inactive: [1] | [5]

Oc1cc(O)cc(/C=C/c2ccc(O)c(O)c2)c1
inactive: [1] | [2] | [5]

CCCCCCCCCCCCCCCCCC(=O)O
not listed: [2] | [3] | [4] | [5]
inactive: all other assays above
